Measured values reported in PubChem BioAssay AID1839 (Johns Hopkins Ion Channel Center, 2009).
The campaign covered roughly 2,400 compounds. About 220 (9.2%) were called active.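 How the source made its calls: active means signal change above the mean of dofetilide-free buffer controls plus 3 SD, so a positive margin; inactive means the rest.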 The entries come from a sample that favours actives as a whole.

test: nonspecific flux effects in parental CHO-K1, confirmation, counter-screen for hERG block protection project, cell-based, CHO-K1 parental line, FluxOR thallium flux (AID 1839); settings: CHO-K1 parental cells, FluxOR thallium flux fluorescence; at 10 µM;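 further: compounds applied alone with no dofetilide to cells lacking hERG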

SMILES | signal change vs control minus 3*SD hit threshold (margin above threshold, higher = more increase)
S=C(Nc1ccc(Cl)cc1)c1nc2ccccc2s1 | 10.2% (active)
COc1ccc(OC)c(NC(=O)C(=O)NNC(=O)C23CC4CC(CC(C4)C2)C3)c1 | 42.5% (active)
O=c1[nH]c(C(Cl)(Cl)Cl)nc2ccc3ccccc3c12 | -12% (inactive)
CCc1ccc(S(=O)(=O)NC(=S)NC2CCCCC2)cc1 | 1.9% (active)
COc1cc(NC(=O)CSc2ncnc3sc4c(c23)CCC(C)C4)c(C(=O)O)cc1OC (stereo not drawn) | 29.8% (active)
C/C(=N\NC(N)=S)c1cccnc1 | -29.6% (inactive)
CCOC(=O)c1n[nH]n2c1nc(=S)c1ccccc12 | 12.1% (active)
CN(C)/C=C/C(=O)c1ccc(Cl)cc1Cl | -23.8% (inactive)
COCCCn1c(=S)[nH]c2c(sc3ccccc32)c1=O | -36.9% (inactive)
CCC1(c2ccc(Cl)cc2)NC(=S)N(c2ccc(C)cc2)N1 (stereo not drawn) | 18.9% (active)
O=C(Nc1ccccc1)OCCCCCOC(=O)Nc1ccccc1 | -25.4% (inactive)
CC(C)Oc1cc(S(=O)(=O)N2CCCCC2)ccc1N | -27.8% (inactive)
O=C(NC(=S)Nc1ccccc1)c1cccs1 | -16.6% (inactive)
COc1ccc(NC(=O)C(=O)NNC(=O)c2ccc(Cl)cc2Cl)cc1 | -20.1% (inactive)
CCOc1ccc(NC(=S)NS(=O)(=O)c2cc(Br)ccc2OCC)cc1 | -3.6% (inactive)
COc1ccc(NC(=S)Nc2ccccn2)cc1 | -35.9% (inactive)
COC(=O)n1c(=S)oc2cc(Cl)ccc21 | -22.1% (inactive)
CC(NC(=S)NC1CCCCC1)c1ccccc1 (stereo not drawn) | -19.6% (inactive)
COc1ccc(C(=O)CC(=O)C(=O)Nc2ccccc2C(F)(F)F)cc1 | -24.1% (inactive)
Fc1cccc2sc(Nc3nc4c(F)cccc4s3)nc12 | -6.3% (inactive)
CCC1(C)Cc2c(sc3[nH]c(=S)n(Cc4ccccc4)c(=O)c23)CO1 (stereo not drawn) | 10.6% (active)
O=c1c(O)c(-c2cccs2)oc2ccc(Cl)cc12 | 64.2% (active)
CSc1nc(-c2ccccc2)[nH]c(=S)c1C(C)=O | 34.8% (active)
COc1cccc(C(=O)NNC(=O)C(=O)Nc2ccc(C)cc2)c1 | 28.8% (active)
CCCSC(=S)c1c(C)[nH]n(-c2ccccc2)c1=O | -12.5% (inactive)
CCOC(=O)C1=C(N)Oc2cc(O)ccc2C1c1cccnc1 (stereo not drawn) | -22.5% (inactive)

SMILES | signal change vs control minus 3*SD hit threshold (margin above threshold, higher = more increase)
Cc1cc(S(=O)(=O)Nc2ccc(C(=O)N3CCN(C(=O)c4ccco4)CC3)cc2)ccc1F | -12.4% (inactive)
O=c1cc(-c2ccccc2)nc2c(-c3ccccc3)c(C(F)(F)F)[nH]n12 | 8.1% (active)
O=S(=O)(Nc1ccc(Cc2ccncc2)cc1)c1ccc(Cl)c(Cl)c1 | -33.7% (inactive)
O=C(CCc1nc(-c2ccccc2)no1)N1CCCC1 | -26.5% (inactive)
O=C(O)c1ccc(S(=O)(=O)/N=C2\C=C(Nc3ccccc3F)C(=O)c3ccccc32)cc1 | -14.9% (inactive)
CCc1ccc(/C=C/C(=O)c2cc(Br)ccc(=O)c2O)cc1 | -23.5% (inactive)
COc1ccc(N2CCN(C(=S)Nc3cccc(OC)c3)CC2)cc1 | -27% (inactive)
COc1cccc(C=NCC(C)N=Cc2cccc(OC)c2O)c1O (stereo not drawn) | -13.1% (inactive)
CCOC(=O)c1c(NC(=O)/C=C/c2ccco2)sc(C)c1C | -32.2% (inactive)
O=S(=O)(Nc1nc(-c2sccc2Cl)cs1)c1cc(Cl)ccc1Cl | 15.7% (active)
COc1ccccc1C(=O)NC(=S)NNC(=O)c1sc2ccccc2c1Cl | 23.2% (active)
CCCCCC/C(C)=C1/SC(=S)NC1=O | 39.1% (active)
COc1ccc(C(=O)NNC(=O)C(=O)NC2CCCCC2)cc1 | -33.5% (inactive)
O=C(CSc1nc(N2CCCCC2)nc(N2CCCCC2)n1)c1ccccc1 | -13.7% (inactive)
COc1ccccc1C(=O)NNC(=O)C(=O)Nc1ccc(C)cc1 | 59.6% (active)
CCC1CCCCN1C(=S)NC(=O)c1cccc([N+](=O)[O-])c1 (stereo not drawn) | -12.4% (inactive)
COc1ccc(OCC(=O)NNC(=O)C(=O)Nc2ccc(C)cc2)cc1 | -35.4% (inactive)
C=CCn1c(SCc2ccc(C(=O)O)cc2)nc2sc(C)c(C)c2c1=O | 7% (active)
CCOC(=O)Cc1csc(NC(=S)NC(=O)c2ccccc2C)n1 | -13.6% (inactive)
CCOC(=O)c1[nH]c(=O)[nH]c1COC(=O)c1cc2ccccc2o1 | -34.3% (inactive)
Cc1cc(C(=O)NCCN2C(=O)S/C(=C\c3cccs3)C2=O)ccc1[N+](=O)[O-] | -31.4% (inactive)
CC1CCN(C(=S)NC(=O)c2ccc(C(C)(C)C)cc2)CC1 | -18% (inactive)
CCN(CC)CCCN1C(=O)c2oc3ccccc3c(=O)c2C1c1cccs1 (stereo not drawn) | -15.9% (inactive)
COc1ccc(C(=O)CC(=O)C(=O)Nc2ccc(Cl)cc2)cc1 | -16.3% (inactive)
O=c1c2c3c(sc2[nH]c(=S)n1Cc1ccco1)CCC3 | -6.1% (inactive)
O=C(c1ccc(CS(=O)c2cccc(Cl)c2)o1)N1CCCCCC1 (stereo not drawn) | -32.8% (inactive)

SMILES | signal change vs control minus 3*SD hit threshold (margin above threshold, higher = more increase)
Cc1ccccc1C(=O)NNC(=O)c1cccc([N+](=O)[O-])c1 | -30% (inactive)
Cc1ccc(NC(=O)c2ccc3c(c2)OCO3)cc1Cl | -25.4% (inactive)
CCc1ccc2nc(NC(=O)c3cc(C)on3)sc2c1 | -21.2% (inactive)
NNC(=O)CNc1ccccc1Cl | -26% (inactive)
Cc1cc(-c2csc3nc[nH]c(=S)c23)cc(C)c1C | -3.4% (inactive)
O=c1c2cc(Cl)ccc2nc(-c2ccccc2)n1O | -7.8% (inactive)
Cc1nc(NCCc2ccc(S(N)(=O)=O)cc2)c2c(C)c(C)sc2n1 | -24.9% (inactive)
CCCCC(=O)Nc1ccc(NCc2ccc(C)s2)cc1 | -5.7% (inactive)
CSc1nc2c(c(=O)[nH]1)C(c1ccc(F)cc1)CC(=O)N2 (stereo not drawn) | -36% (inactive)
C/C(=C\C(=O)c1ccccc1)NNC(=O)c1ccc(Cl)cc1 | -4.7% (inactive)
COc1cc(OC)cc(C(=O)NNC(=O)C(=O)Nc2cc(OC)c(Cl)cc2OC)c1 | 23.8% (active)
CCC1=NN(C(=O)c2ccc(Cl)cc2)C(O)(c2ccccc2)C1 (stereo not drawn) | -32.2% (inactive)
O=C(N/N=C/c1ccc(OC(F)F)cc1)C1=COCCO1 | -28.8% (inactive)
CC(C)Sc1nc2ccccc2n2cnnc12 | -29.7% (inactive)
CC/C(=N\NC(=S)Nc1cccc(C)c1)c1ccccc1 | -31.9% (inactive)
S=c1nc(-c2ccccc2)c(-c2ccccc2)n[nH]1 | -37% (inactive)
O=C(NC(=S)Nc1ccccc1Cl)c1ccco1 | -7.5% (inactive)
CC(C)c1nc2sc3c(=S)nc[nH]c3c2c2c1CCC2 | -10.6% (inactive)
CCc1ccc(/C=N/NC(=O)c2nnn(-c3nonc3N)c2C(C)C)cc1 | -35% (inactive)
COc1ccccc1-n1c(CCC(=O)O)ccc1-c1ccccc1 | -17.9% (inactive)
O=S(=O)(NC(=S)NC1CCCCC1)c1ccc(Cl)cc1 | -16.4% (inactive)
COc1ccc(CCNS(=O)(=O)c2csc(C(N)=O)c2)cc1OC | -34.6% (inactive)
CN(CCc1ccccn1)C(=O)CCC1CCCN(C(=O)c2ccsc2)C1 (stereo not drawn) | -22.3% (inactive)
O=C(NCCCN1CCCC1=O)c1ccc(OC(F)(F)F)cc1 | -32.6% (inactive)
COCCn1c(=S)[nH]c2sc3c(c2c1=O)CCCC3 | -5.6% (inactive)
Fc1cccc2sc(Nc3nnc(-c4ccccc4)o3)nc12 | 39.2% (active)

SMILES | signal change vs control minus 3*SD hit threshold (margin above threshold, higher = more increase)
CC1(C)CC(NC(=O)c2ccc(Cl)cc2Cl)CC(C)(C)N1 | -35.9% (inactive)
CCOC(=O)c1sc(NC(=O)c2ccccc2C(=O)O)c(C(=O)OCC)c1C | -19% (inactive)
O=C(O)COc1ccccc1/C=C1\SC(=S)N(NC(=O)c2ccccc2O)C1=O | -20.5% (inactive)
Cc1ccccc1NC(=O)C(=O)NNC(=O)COc1ccc2ccccc2c1 | -2.5% (inactive)
CC(C)(C)NC(=O)C(=O)NNC(=O)c1ccccc1 | -23.3% (inactive)
CC1Cc2ccccc2N1C(=S)NC(=O)c1ccc(Cl)cc1Cl (stereo not drawn) | 23.8% (active)
O=C(N/N=C/C(Cl)=C/c1ccc([N+](=O)[O-])cc1)C(=O)Nc1ccc(C(=O)O)cc1 | -32.7% (inactive)
CC(C)c1ccc(OCC(=O)NN2C(=O)c3ccccc3C2=O)c(Br)c1 | -24% (inactive)
CCN(Cc1ccccc1)C(=S)NC(=O)c1ccccc1Br | 27% (active)
Cc1cc2ccccn2c1C(=S)NC(=O)c1ccccc1 | 2.8% (active)
O=C(NC(=S)N1CCN(c2ccccc2)CC1)c1ccccc1 | -8.7% (inactive)
O=c1c2ccccc2nc(-c2ccccc2)n1O | -24.1% (inactive)
Cc1ccc(C(=O)Sc2cccccc2=O)cc1 | -20.3% (inactive)
COc1ccc(-n2nc(C(=O)NCC(=O)NCc3ccc(F)cc3)c3ccccc3c2=O)cc1OC | -26.4% (inactive)
Cc1ccc(-c2onc3ccc(Cl)cc23)cc1 | -25.3% (inactive)
CCN(CC)C(=S)NC(=O)c1ccc(Cl)cc1Cl | 3.8% (active)
O=C(c1c(O)c2ccccc2oc1=O)C1CCCCC1 | -22% (inactive)
Clc1cccc(OCCCN2CCCC2)c1Cl | -24.8% (inactive)
CCn1ncc(Cl)c1C(=O)NC(=S)Nc1ccccc1Br | -0.1% (inactive)
COC(=O)c1sc(NC(=S)NC(=O)c2ccccc2F)nc1C | -6.2% (inactive)
CC1CCCCC1NC(=S)NC(=O)c1sc2ccccc2c1Cl (stereo not drawn) | -26.5% (inactive)
c1ccc(SSc2ccccn2)nc1 | -36.9% (inactive)
CC(=O)c1ccc2c(c1)OCCOCCOCCO2 | -35.7% (inactive)
COCc1cc(C)nc(OCC(=O)N/N=C/c2ccc(-c3cc([N+](=O)[O-])ccc3Cl)o2)c1C#N | -29.8% (inactive)
COc1ccc(N2CCN(C(=S)NC(=O)c3cccs3)CC2)c([N+](=O)[O-])c1 | -27.4% (inactive)
